Measurements published in PubChem BioAssay AID2023 (NMMLSC, 2009).
Among all 320,000 compounds or so, about 1,100 (0.34%) were called active.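 The calls were made as follows: active = GFP response vs DMSO above a set limit, about the screen mean plus 3 SD (cut at about 150% in these data); inconclusive = under 70 cell events counted for the yeast strain; inactive = the rest.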 The sample as a whole holds a higher share of actives than the screen did.

Assay: TOR pathway LAP4-GFP level changes – S. cerevisiae, multiplex flow cytometry, MLPCN library, primary screen (AID 2023)
Details: 3 h, at 10 µM, stronger effect = higher value, median GFP as percent of DMSO wells

SMILES | GFP response vs DMSO
O=C(CCC1CCN(C(=O)c2cccc(Cl)c2F)CC1)Nc1ccccc1 | 106% (inactive)
O=C(c1ccc(N2CCOCC2)c([N+](=O)[O-])c1)N1CCN(c2ccccc2F)CC1 | 96% (inactive)
CN1CCCc2cc(C#N)c(=O)[nH]c21 | 105% (inactive)
COc1ccc(C)cc1NC(=O)CN(C)S(=O)(=O)c1ccc2c(c1)n(C)c(=O)c(=O)n2C | 94.1% (inactive)
CCOC(=O)c1ccccc1NC(=S)N1CCC(C(N)=O)CC1 | 111% (inactive)
Cc1ccc(C2CCN(C(=S)Nc3cccc(Cl)c3)C2)cc1 (stereo unspecified) | 158% (active)
COc1cc(F)c(C2=CC(=O)CC(C)(C)C2)cc1F | 118% (inactive)
Cc1cc(O)c(C(=O)/C=C/c2c(F)c(F)c(F)c(F)c2F)c(=O)o1 | 152% (active)
COc1ccc(Nc2ccc([N+](=O)[O-])cn2)cn1 | 89.6% (inactive)
COc1cc(C(=S)N2CCOCC2)cc(OC)c1OC(=O)c1ccc([N+](=O)[O-])cc1[N+](=O)[O-] | 91.2% (inactive)
CNS(=O)(=O)c1cccc(C(=O)OCCCC(=O)c2ccccc2)c1 | 100% (inactive)
O=C(CSc1ncn[nH]1)N/N=C/c1ccc(F)cc1 | 117% (inactive)
O=C(Nc1nccs1)c1cc(S(=O)(=O)N2CCOCC2)c(Cl)cc1Cl | 89.4% (inactive)
O=C(CSc1ncnc2sccc12)N1CCN(C(=O)c2cccs2)CC1 | 107% (inactive)
COc1ccc(C(=O)NC(=S)NNC(=O)CCc2ccccc2)cc1 | 195% (active)
Cc1cccc[n+]1CC(=O)c1ccccc1 | 91.6% (inactive)
COc1ccc(Cl)cc1NC(=O)CN(C)C(=O)CCCc1c[nH]c2ccccc12 | 99.5% (inactive)
Cc1nnsc1C(=O)N/N=C/c1ccccc1Cl | 106% (inactive)
Nc1ccccc1SC(C[N+](=O)[O-])c1ccccc1 (stereo unspecified) | 209% (active)
COc1cccc(/C=N/Nc2ncc(C(F)(F)F)cc2Cl)c1O | 184% (active)
CCn1c(=S)[nH]c2cc(S(=O)(=O)N3CCOCC3)ccc21 | 89.3% (inactive)
COc1ccc(C)cc1N(CC(=O)NC(C)c1ccccc1)S(C)(=O)=O (stereo unspecified) | 80.6% (inactive)
CCc1ccc(S(=O)(=O)N/N=C\c2ccc([N+](=O)[O-])o2)cc1 | 87.6% (inactive)

SMILES | GFP response vs DMSO
Cc1ccn(-c2cccc(-n3ccc(C)n3)n2)n1 | 100% (inactive)
COc1ccc(-n2nc(C(=O)NCC(=O)N3CCCCCC3)c3ccccc3c2=O)cc1Cl | 112% (inactive)
CC(C)C(=O)N1CC(=O)Nc2ccc(F)cc2C1c1ccc(F)cc1 (stereo unspecified) | 108% (inactive)
COc1ccc([C@H]2CC(=O)C=C(/C=C/c3ccccc3)C2)cc1 | 115% (inactive)
CC(NC(=O)C1CCCN(S(=O)(=O)c2ccc(-n3cnnn3)cc2)C1)c1ccc(F)cc1 (stereo unspecified) | 83.4% (inactive)
Oc1c(CN2CCCC2)cc(COCc2ccccc2)c2cccnc12 | 105% (inactive)
Cc1ccc(C(CNC(=O)Nc2ccccc2)N2CCN(C)CC2)cc1 (stereo unspecified) | 102% (inactive)
CCOC(=O)N1CCN(S(=O)(=O)c2ccc(Br)cc2)CC1 | 108% (inactive)
O=C(/C=C/c1ccc(Cl)cc1Cl)c1cccnc1 | 99.4% (inactive)
CCCn1nc(C(=O)Nc2ccc3nc(C)sc3c2)c2ccccc2c1=O | 102% (inactive)
N/C(=N\OC(=O)CCC1CCCCC1)c1ccccn1 | 92.5% (inactive)
CCC(=C/c1sc2ccc3ccccc3c2[n+]1C)/C=C1\Sc2ccc3ccccc3c2N1C | 283% (active)
CCc1nnc(SCc2cccc(F)c2)nc1CC | 152% (active)
Oc1c(Cl)cc(Cl)c(Cl)c1Cc1c(O)c(Cl)cc(Cl)c1Cl | 174% (active)
O=C(/C=C/Sc1ncn[nH]1)c1ccc(Cl)cc1 | 219% (active)
S=C(NCc1ccco1)NCc1ccccc1Cl | 85.2% (inactive)
CCOC(=O)c1cc2cc3ccccc3cc2oc1=O | 88.3% (inactive)
O=C(O)C1OC(C(=O)O)C2C1C(F)(F)C2(F)F (stereo unspecified) | 99.4% (inactive)
O=C(Nc1nnc(-c2ccccc2)o1)c1cc(-c2cccs2)nc2ccccc12 | 112% (inactive)
Nc1cc(N)nc(SCc2cccc(F)c2)n1 | 97.2% (inactive)
CCCCNc1c(-c2cccc(Sc3ccc(OC)cc3)c2)nc2ccccn12 | 151% (active)
O=C1Oc2ccccc2C(=O)/C1=C/c1ccccc1O | 208% (active)
Cc1ccc(S(=O)(=O)N2CCC(C)CC2)cc1C(=O)NCc1ccccn1 | 99.2% (inactive)

SMILES | GFP response vs DMSO
O=C(Nc1ccc2ccccc2c1)/C(=C/c1cccc(Br)c1)NC(=O)c1ccco1 | 91% (inactive)
CCc1noc(C)c1C(=O)Nc1nc(-c2ccccc2)cs1 | 115% (inactive)
COC(=O)c1ccc(N2CCOCC2)c(NC(=O)c2ccc(Br)o2)c1 | 84.3% (inactive)
Cc1ccc(CSCC(N)C(=O)O)cc1 (stereo unspecified) | 97% (inactive)
CCN(CC)c1ccc(S(=O)(=O)N2CCCCC2)cc1NC(=O)C1=COCCO1 | 99.6% (inactive)
NC(N)=N/N=C/c1ccc(OCc2ccc(Cl)cc2Cl)cc1 | 160% (active)
O=C(Nc1cccnc1Cl)c1cc(-c2cccc(Cl)c2)on1 | 98.9% (inactive)
COC(=O)C[n+]1cccc2ccccc21 | 212% (active)
CN(c1ccccc1)S(=O)(=O)c1cc(C(=O)N2CCN(c3ncccn3)CC2)ccc1Cl | 91.2% (inactive)
CCCc1[nH]nc2c1C(c1ccc(Br)s1)C(C#N)=C(N)O2 (stereo unspecified) | 152% (active)
CC(C)CC(=O)N1CCN(Cc2cccc(Cl)c2)CC1 | 102% (inactive)
Cc1cc(C)nc(S/C=C/C(=O)c2ccccc2)n1 | 239% (active)
CC(NC(=O)COc1cccnc1[N+](=O)[O-])c1ccc(Cl)cc1Cl (stereo unspecified) | 116% (inactive)
CC1CC2=C(CC1/C=N/NC(N)=S)C(C)(C)CCC2 (stereo unspecified) | 154% (active)
CCOc1ccc(NC(=S)NC(=O)/C=C/c2ccc(OC)cc2)c([N+](=O)[O-])c1 | 95.5% (inactive)
O=C(CC1N=C2c3ccccc3N=C(SCc3ccccc3Cl)N2C1=O)NCc1ccco1 (stereo unspecified) | 97.5% (inactive)
O=C1CCN(CCCc2ccccc2)CCN1CCO | 109% (inactive)
O=C(NNC(=S)NC(=O)c1cn(-c2ccccc2)nc1-c1ccccc1)c1ccncc1 | 159% (active)
CCCCCCSc1ccc(-c2nc3ccc(Cl)cn3c2NCc2ccccc2)cc1 | 99.4% (inactive)
CN(c1ccccc1)c1ccc(/C=c2\s/c(=C(/C#N)C(=O)C(C)(C)C)n(Cc3ccco3)c2=O)cc1 | 377% (active)
CCn1c(/C=C/c2ccc([N+](=O)[O-])o2)nc2ccccc2c1=O | 358% (active)
Cc1ccccc1OCCC(=O)OCC(=O)NCCc1ccc(S(N)(=O)=O)cc1 | 91.6% (inactive)
CC(C)=NN1C(=O)c2ccccc2NC1(C)C | 103% (inactive)

SMILES | GFP response vs DMSO
CCc1ccc(C2C(C#N)=C(N)Oc3n[nH]c(CC(=O)OC)c32)cc1 (stereo unspecified) | 99.1% (inactive)
COc1cccc(CCNC(=O)COc2cccc3c2OC(C)(C)C3)c1 | 113% (inactive)
COc1ccc(C2(c3ccc(OC)cc3)NC(=O)N(CC(=O)Nc3cc(C)on3)C2=O)cc1 | 92.2% (inactive)
Cc1cc(NC(=O)CCN2CCN(Cc3ccccc3)CC2)ccc1Br | 83.3% (inactive)
CCn1c(SCC(=O)Nc2ccc(OC)c(OC)c2)nnc1-c1c[nH]c2ccccc12 | 98.2% (inactive)
Oc1ccc(Br)cc1/C=N/Nc1ccccn1 | 287% (active)
O=C(NCCc1csc(-c2ccccc2)n1)c1ccccc1F | 120% (inactive)
CCC(=O)N1CCC(C(N)=O)(N2CCCCC2)CC1 | 95.6% (inactive)
O=C(Nc1cc(-c2ccccc2)nn1-c1ccccc1F)c1ccc([N+](=O)[O-])cc1 | 134% (inactive)
Cc1ccc2nsnc2c1NC(=O)c1ccccc1[N+](=O)[O-] | 93.2% (inactive)
S=C1SCN(CCN2CCOCC2)CN1Cc1ccccc1 | 111% (inactive)
CCc1noc(C)c1C(=O)N1CCCSC1=Nc1ccccc1OC | 101% (inactive)
O=C(NC1CCCCC1)c1ccc(-c2ccc(Cl)cc2)o1 | 118% (inactive)
Cc1ccc(C(=O)CSc2ccccc2C(=O)O)cc1 | 104% (inactive)
Cc1ccc2nc(SC(C)C(=O)NCc3ccco3)[nH]c2c1 (stereo unspecified) | 111% (inactive)
Cc1cc(=O)n2nc(N3CCCC(C(=O)NCc4cccc(Cl)c4)C3)sc2n1 (stereo unspecified) | 92.2% (inactive)
Cc1ccc(-n2cnc3ncnc(-c4ccccc4)c32)cc1 | 102% (inactive)
CC(C)c1ccc(NC(=O)C2CCCN(S(=O)(=O)c3cccnc3)C2)cc1 (stereo unspecified) | 94.4% (inactive)
COc1cc(C)c(C(C)C)cc1S(=O)(=O)n1ccnc1 | 89.6% (inactive)
Cc1cccc(NC(=S)N2CCCC(c3nc4ccccc4[nH]3)C2)c1 (stereo unspecified) | 93.9% (inactive)
Cc1nc([N+](=O)[O-])nn1C12CC3CC(CC(Br)(C3)C1)C2 | 109% (inactive)
COc1ccc(CN2CN(C(C)C)CSC2=S)cc1 | 162% (active)
